Experimental data from PubChem BioAssay (EPA / NIEHS).
Activity calls are given as the source filed them. How the source made its calls: active means hit-call score of the fitted dose curve at least 0.9, where 1 is the maximum; inactive means score below 0.9.

Key:
Conditions in all cases: mRNA level, 48 h; actives raise or lower the signal
[1] = read-out: Cytochrome P450 (CYP1A1), CYP1A1 (gene 1543); experiment: LTEA_HepaRG_CYP1A1: Life Technologies and Expression Analysis (LTEA) Assay for Cytochrome P450 (CYP1A1) using HepaRG (AID 2283454)
Outline: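 CYP1A1 transcript levels measured by Fluidigm qRT-PCR against three housekeeping genes, 48 h after chemical dosing of human HepaRG cells (highest concentration 100 uM, half-log steps, 0.5% DMSO vehicle). Gain or loss of signal fitted relative to DMSO.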

[2] = read-out: CFLAR gene, CFLAR (gene 8837); experiment: LTEA_HepaRG_CFLAR: Life Technologies and Expression Analysis (LTEA) Assay for CFLAR gene using HepaRG (AID 2283455)
Outline: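 Transcript level by qRT-PCR (normalized to ACTB, GAPDH and POLR2A) after 48 h chemical exposure of HepaRG cells, top concentration 100 uM with half-log steps, 0.5% DMSO vehicle, duplicates; fitted bidirectionally against DMSO baseline.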

[3] = read-out: Forkhead box O1 (FOXO1), FOXO1 (gene 2308); experiment: LTEA_HepaRG_FOXO1: Life Technologies and Expression Analysis (LTEA) Assay for Forkhead box O1 (FOXO1) using HepaRG (AID 2283456)
Outline: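 FOXO1 transcript quantified by qRT-PCR after 48 h chemical exposure (top 100 uM, half-log steps, 0.5% DMSO) of HepaRG cells, housekeeping-normalized (ACTB/GAPDH/POLR2A). Changes fitted in both directions relative to vehicle.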

[4] = read-out: growth arrest and DNA damage 45 (GADD45A), GADD45A (gene 1647); experiment: LTEA_HepaRG_GADD45A: Life Technologies and Expression Analysis (LTEA) Assay for growth arrest and DNA damage 45 (GADD45A) using HepaRG (AID 2283458)
Outline: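 Transcript induction or loss, quantified by TaqMan qRT-PCR against three housekeeping genes, is the read-out. HepaRG cells received chemicals for 48 h across eight half-log concentrations from 100 uM in 0.5% DMSO; gain and loss fitted relative to DMSO.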

[5] = read-out: Forkhead box O3 (FOXO3), FOXO3 (gene 2309); experiment: LTEA_HepaRG_FOXO3: Life Technologies and Expression Analysis (LTEA) Assay for Forkhead box O3 (FOXO3) using HepaRG (AID 2283459)
Outline: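 FOXO3 transcript measured by qRT-PCR (normalized to ACTB, GAPDH, POLR2A) after 48 h exposure of HepaRG cells in serum-free induction medium. Duplicates, eight half-log concentrations up to 100 uM, 0.5% DMSO; gain or loss fitted against DMSO.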

[6] = read-out: ABC Transporter (ABCB1), ABCB1 (gene 5243); experiment: LTEA_HepaRG_ABCB1: Life Technologies and Expression Analysis (LTEA) Assay for ABC Transporter (ABCB1) using HepaRG (AID 2283460)
Outline: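 ABCB1 transcript level measured by TaqMan qRT-PCR against three housekeeping genes after 48 h chemical exposure of differentiated HepaRG cells. Top concentration 100 uM, half-log steps, eight points, 0.5% DMSO vehicle; bidirectional fit relative to DMSO.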

[7] = read-out: growth arrest and DNA damage 45 (GADD45B), GADD45B (gene 4616); experiment: LTEA_HepaRG_GADD45B: Life Technologies and Expression Analysis (LTEA) Assay for growth arrest and DNA damage 45 (GADD45B) using HepaRG (AID 2283461)
Outline: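 Transcript level quantified by Fluidigm TaqMan qRT-PCR with three housekeeping genes for normalization, analyzed for up- or down-regulation against 0.5% DMSO. HepaRG cultures dosed 48 h at eight half-log concentrations up to 100 uM, duplicates.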

[8] = read-out: ABC Transporter (ABCC3), ABCC3 (gene 8714); experiment: LTEA_HepaRG_ABCC3: Life Technologies and Expression Analysis (LTEA) Assay for ABC Transporter (ABCC3) using HepaRG (AID 2283462)
Outline: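 Transcript level by TaqMan qRT-PCR, normalised to three housekeeping genes, fitted in both directions relative to vehicle. Chemicals tested in duplicate at eight half-log concentrations up to 100 uM for 48 h on HepaRG cells (0.5% DMSO).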

[9] = read-out: ABC Transporter (ABCB11), ABCB11 (gene 8647); experiment: LTEA_HepaRG_ABCB11: Life Technologies and Expression Analysis (LTEA) Assay for ABC Transporter (ABCB11) using HepaRG (AID 2283463)
Outline: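 ABCB11 transcript levels quantified by TaqMan qRT-PCR against three housekeeping genes after 48 h chemical exposure of HepaRG cultures. Concentrations up to 100 uM in half-log steps, 0.5% DMSO vehicle; both induction and suppression scored.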

[10] = read-out: ABC Transporter (ABCC2), ABCC2 (gene 1244); experiment: LTEA_HepaRG_ABCC2: Life Technologies and Expression Analysis (LTEA) Assay for ABC Transporter (ABCC2) using HepaRG (AID 2283464)
Outline: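 Endpoint is ABCC2 transcript level from qRT-PCR, normalized to three housekeeping genes and fitted bidirectionally relative to DMSO. Human HepaRG cells received test chemical for 48 h at up to 100 uM (8 points, half-log steps, 0.5% DMSO), duplicate wells.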

[11] = read-out: Broad substrate specificity ATP-binding cassette transporter ABCG2 (Homo sapiens) (UniProt Q9UNQ0); experiment: LTEA_HepaRG_ABCG2: Life Technologies and Expression Analysis (LTEA) Assay for ABC Transporter (ABCG2) using HepaRG (AID 2283465)
Outline: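 ABCG2 transcript was quantified by TaqMan qRT-PCR against three housekeeping genes in HepaRG cells. Cells were treated in duplicate for 48 h across an 8-point half-log series up to 100 uM, with 0.5% DMSO vehicle. Gain or loss versus DMSO was fit.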

[12] = read-out: ATP-citrate lyase (ACLY), ACLY (gene 47); experiment: LTEA_HepaRG_ACLY: Life Technologies and Expression Analysis (LTEA) Assay for ATP-citrate lyase (ACLY) using HepaRG (AID 2283466)
Outline: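 ACLY mRNA quantified by qRT-PCR on Fluidigm arrays against three housekeeping genes, after 48 h chemical treatment of HepaRG cells (top concentration 100 uM, half-log steps, 0.5% DMSO vehicle). Up- or down-regulation fitted relative to DMSO.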

[13] = read-out: Peroxisomal acyl-coenzyme A oxidase 1 (ACOX1) gene, ACOX1 (gene 51); experiment: LTEA_HepaRG_ACOX1: Life Technologies and Expression Analysis (LTEA) Assay for Peroxisomal acyl-coenzyme A oxidase 1 (ACOX1) gene using HepaRG (AID 2283467)
Outline: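 ACOX1 transcript levels were quantified by TaqMan qRT-PCR against three housekeeping genes after 48 h chemical exposure of differentiated human HepaRG cells. Exposure used eight half-log steps topping at 100 uM, 0.5% DMSO vehicle, in duplicate. Bidirectional curve fits were made relative to DMSO.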

[14] = read-out: Alkaline Phosphatase, Placental (ALPP) gene, ALPP (gene 250); experiment: LTEA_HepaRG_ALPP: Life Technologies and Expression Analysis (LTEA) Assay for Alkaline Phosphatase, Placental (ALPP) gene using HepaRG (AID 2283468)
Outline: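 ALPP transcript level, measured by qRT-PCR and normalized to three housekeeping genes (ACTB, GAPDH, POLR2A), after 48 h dosing of differentiated HepaRG in serum-free induction medium. Top concentration 100 uM with half-log dilutions (8 points, 0.5% DMSO, duplicates); bidirectional fitting relative to DMSO.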

[15] = read-out: Bcl-2 (BAD) gene, BAD (gene 572); experiment: LTEA_HepaRG_BAD: Life Technologies and Expression Analysis (LTEA) Assay for Bcl-2 (BAD) gene using HepaRG (AID 2283469)
Outline: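 Read-out: qRT-PCR of BAD mRNA, normalized to three housekeeping genes. Human HepaRG cultures got 48 h chemical exposure in 0.5% DMSO, duplicate eight-point half-log series topping at 100 uM. Gain or loss of signal fitted versus DMSO vehicle.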

[16] = read-out: adenosine kinase (ADK) gene, ADK (gene 132); experiment: LTEA_HepaRG_ADK: Life Technologies and Expression Analysis (LTEA) Assay for adenosine kinase (ADK) gene using HepaRG (AID 2283471)
Outline: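 HepaRG (human liver), 48 h chemical exposure, 8-pt half-log series, top 100 uM, 0.5% DMSO vehicle. Readout: ADK mRNA by qRT-PCR vs housekeeping genes; bidirectional curve fit relative to DMSO baseline.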

[17] = read-out: Alpha-fetoprotein (AFP) gene, AFP (gene 174); experiment: LTEA_HepaRG_AFP: Life Technologies and Expression Analysis (LTEA) Assay for Alpha-fetoprotein (AFP) gene using HepaRG (AID 2283472)
Outline: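 Chemicals were tested on differentiated HepaRG cells for 48 hours at eight concentrations up to 100 uM, with 0.5% DMSO as vehicle. AFP expression was then quantified by qRT-PCR and analyzed for gain or loss relative to DMSO.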

BCL2L11 (gene 10018) = experiment: LTEA_HepaRG_BCL2L11: Life Technologies and Expression Analysis (LTEA) Assay for Bcl-2 (BCL2L11) gene using HepaRG (AID 2283473)
Outline: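 BCL2L11 transcript levels are measured by Fluidigm qRT-PCR, normalized to three housekeeping genes. HepaRG cultures were plated 48 h, then treated 48 h with test chemical (top 100 uM, half-log, 0.5% DMSO vehicle); curves were fitted bidirectionally against DMSO.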

[18] = read-out: Bcl-2 (BAX) gene, BAX (gene 581); experiment: LTEA_HepaRG_BAX: Life Technologies and Expression Analysis (LTEA) Assay for Bcl-2 (BAX) gene using HepaRG (AID 2283470)
Outline: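 Cells were thawed, plated for 48 h, moved to serum-free induction medium and dosed for 48 h (highest concentration 100 uM, half-log steps, 0.5% DMSO). Total RNA was then analysed for BAX expression by qRT-PCR.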

Measured: AC50

Sequence of Broad substrate specificity ATP-binding cassette transporter ABCG2 (Homo sapiens) (Q9UNQ0 whole entry, looked up): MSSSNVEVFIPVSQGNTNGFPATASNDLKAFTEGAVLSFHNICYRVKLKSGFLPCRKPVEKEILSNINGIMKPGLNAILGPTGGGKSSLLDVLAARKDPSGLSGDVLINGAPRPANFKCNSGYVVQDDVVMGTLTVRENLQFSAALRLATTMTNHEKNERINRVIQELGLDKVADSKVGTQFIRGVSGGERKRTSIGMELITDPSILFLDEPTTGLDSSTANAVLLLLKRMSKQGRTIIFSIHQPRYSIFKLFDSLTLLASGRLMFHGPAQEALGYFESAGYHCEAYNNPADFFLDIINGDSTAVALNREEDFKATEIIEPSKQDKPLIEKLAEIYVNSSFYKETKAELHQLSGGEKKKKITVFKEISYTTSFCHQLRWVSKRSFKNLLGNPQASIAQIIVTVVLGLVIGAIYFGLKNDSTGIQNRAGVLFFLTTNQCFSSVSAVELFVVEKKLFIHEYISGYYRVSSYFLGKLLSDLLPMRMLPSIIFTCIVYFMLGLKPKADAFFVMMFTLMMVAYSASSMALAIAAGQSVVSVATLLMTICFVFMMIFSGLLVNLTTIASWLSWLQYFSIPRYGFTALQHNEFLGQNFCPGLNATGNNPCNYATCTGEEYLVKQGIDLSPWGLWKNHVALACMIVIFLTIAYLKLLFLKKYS

COc1cc(C=O)cc2c1[C@H](COC(N)=O)[C@]1(OC(C)=O)ON2C[C@H]2[C@@H]1N2C(C)=O
active: [1] 4.09 µM | [3] 3.75 µM | [4] 0.579 µM | [5] 3.8 µM | [6] 24.3 µM | [7] 92.3 µM | [8] 9.99 µM | [9] 0.38 µM | [13] 94.2 µM | [15] 89.3 µM | [16] 24.6 µM | [17] 0.95 µM | BCL2L11 (gene 10018) 1.29 µM
inactive: [2] | [10] | [11] | [12] | [14]

Nc1ccc(Cc2ccc(N)cc2)cc1
active: [1] 32.3 µM
inactive: all other assays above

CCCCCCCCOC(=O)c1ccc(C(=O)OCCCCCCCC)c(C(=O)OCCCCCCCC)c1
active: [1] 50.5 µM
not listed: [18]
inactive: all other assays above
